# Assay results published in PubChem BioAssay (NCATS).
# Inconclusive results are not listed. Entries that show only a call come without a potency. Unmarked numbers belong to inactive results. Calls of active or inactive are those of the source. The call rests on the fitted dose curve; in most records, active means well fitted curve in the direction sought with a large enough effect; inconclusive means small, poorly fitted or top-dose-only effect, or another doubt; inactive means no such curve, though single readings can be large; an effect the other way counts as inactive or inconclusive.
# Experiments:
# [1] = qHTS of pediatric cancer cell lines to identify multiple opportunities for drug repurposing: Primary screen for MG 63 (6-TG R) cells (AID 1347105); further: nearly all actives have a fitted effect of over 50% in size; further: potency means the concentration at half of the fitted maximal effect
# How it was run: (§1)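 Readout: CellTiter-Glo luminescence, 48 h treatment. Controls DMSO (neutral) and bortezomib 2.3 µM final (positive). Potency and efficacy taken from primary-screen concentration-response curves.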
# [2] = qHTS of pediatric cancer cell lines to identify multiple opportunities for drug repurposing: Primary screen for Rh30 cells (AID 1347107); further: series mostly up to about 46 µM; nearly all actives have a fitted effect of over 75% in size
# How it was run: (§2)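 Cells (500-1,000/well) rested 5 h, then received compounds for 48 h; metabolically active cells were measured by CellTiter-Glo luminescence. Final concentrations spanned up to 46 µM (MIPE, 11-point) or 0.59 nM-46 µM (NPC, 8-point) in primary screens, 11-point in follow-ups.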
# [3] = qHTS of pediatric cancer cell lines to identify multiple opportunities for drug repurposing: Primary screen for Rh41 cells (AID 1347108);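 further: series mostly up to about 46 µM; luminescence drop marks cytotoxic hits; nearly all actives have a fitted effect of over 70% in size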
# How it was run: as §1
# [4] = qHTS of pediatric cancer cell lines to identify multiple opportunities for drug repurposing: Primary screen for control Hh wild type fibroblast cells (AID 1347106);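 further: series mostly up to about 46 µM; a drop in luminescence marks cytotoxicity and a rise apparent proliferation; nearly all actives have a fitted effect of over 55% in size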
# How it was run: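 Viability after 48 h compound treatment at 37C, 500-1,000 cells/well, read as ATP luminescence with CellTiter-Glo. Primary screens used 11-point (MIPE, 0.78 nM-46 µM) or 8-point (NPC, 0.59 nM-46 µM) final concentrations; follow-up screens used 11-point dilutions.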
# [5] = qHTS of pediatric cancer cell lines to identify multiple opportunities for drug repurposing: Confirmatory screen for A673 cells (AID 1347110);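 further: cells exposed to compound for 48 h before the viability read; nearly all actives have a fitted effect of over 65% in size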; further: potency means the concentration at half of the fitted maximal effect
# How it was run: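 A673 cells at 500-1,000 cells/well were dosed 5 h after plating, in dilution series up to 46 uM final; primary runs used 8 or 11 points and confirmatory runs used 11 points. Viability was read by CellTiter-Glo luminescence after 48 h, against DMSO and 2.3 uM bortezomib controls.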
# [6] = qHTS of pediatric cancer cell lines to identify multiple opportunities for drug repurposing: Confirmatory screen for LAN-5 cells (AID 1347113); further: nearly all actives have a fitted effect of over 65% in size; further: potency means the concentration at half of the fitted maximal effect
# How it was run: as §2
# [7] = qHTS of pediatric cancer cell lines to identify multiple opportunities for drug repurposing: Confirmatory screen for NB-EBc1 cells (AID 1347115);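 further: cells exposed to compound for 48 h before the viability read; nearly all actives have a fitted effect of over 45% in size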; further: potency means the concentration at half of the fitted maximal effect
# How it was run: as §2
# [8] = qHTS of pediatric cancer cell lines to identify multiple opportunities for drug repurposing: Confirmatory screen for BT-37 cells (AID 1347117); further: nearly all actives have a fitted effect of over 55% in size; further: potency means the concentration at half of the fitted maximal effect
# How it was run: as §2
# [9] = qHTS of pediatric cancer cell lines to identify multiple opportunities for drug repurposing: Confirmatory screen for TC32 cells (AID 1347118);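 further: potency means the concentration at half of the fitted maximal effect; cells exposed to compound for 48 h before the read; nearly all actives have a fitted effect of over 65% in size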
# How it was run: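 TC32 cells, 500-1,000/well in growth medium, compound-treated 48 h at 37 °C; viability from CellTiter-Glo luminescence. Primary screen: MIPE 11-point (0.78 nM–46 µM final), NPC 8-point (0.59 nM–46 µM final); confirmatory at 11-point dilutions.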
# [10] = qHTS of pediatric cancer cell lines to identify multiple opportunities for drug repurposing: Confirmatory screen for RD cells (AID 1347124);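 further: cells exposed to compound for 48 h before viability readout; nearly all actives have a fitted effect of over 65% in size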; further: potency means the concentration at half of the fitted maximal effect
# How it was run: as §2
# [11] = qHTS of pediatric cancer cell lines to identify multiple opportunities for drug repurposing: Confirmatory screen for Saos-2 cells (AID 1347127); further: nearly all actives have a fitted effect of over 60% in size; further: potency means the concentration at half of the fitted maximal effect
# How it was run: as §2
# [12] = qHTS of pediatric cancer cell lines to identify multiple opportunities for drug repurposing: Confirmatory screen for OHS-50 cells (AID 1347128);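 further: compound exposure lasted 48 h at 37 degrees C; nearly all actives have a fitted effect of over 55% in size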; further: potency means the concentration at half of the fitted maximal effect
# How it was run: as §2
# [13] = qHTS of pediatric cancer cell lines to identify multiple opportunities for drug repurposing: Confirmatory screen for NB1643 cells (AID 1347109); further: nearly all actives have a fitted effect of over 45% in size; further: potency means the concentration at half of the fitted maximal effect
# How it was run: as §2
# [14] = qHTS of pediatric cancer cell lines to identify multiple opportunities for drug repurposing: Confirmatory screen for SK-N-MC cells (AID 1347111);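 further: potency means the concentration at half of the fitted maximal effect; cells exposed to compound for 48 h before the readout; nearly all actives have a fitted effect of over 70% in size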
# How it was run: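 Seed 500-1,000 cells/well; rest 5 h at 37 degrees C. Pin-transfer compounds, 11-point titration. Incubate 48 h. Add CellTiter-Glo, 15 min RT, read luminescence.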
# [15] = qHTS of pediatric cancer cell lines to identify multiple opportunities for drug repurposing: Confirmatory screen for DAOY cells (AID 1347114); further: nearly all actives have a fitted effect of over 65% in size; further: potency means the concentration at half of the fitted maximal effect
# How it was run: (§3)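 Viability measured as metabolically active cells via CellTiter-Glo luminescence following 48 hours of compound exposure, 11-point dilutions in confirmatory testing. 500-1,000 cells/well plated 5 hours before dosing; controls were DMSO and 2.3 µM bortezomib.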
# [16] = qHTS of pediatric cancer cell lines to identify multiple opportunities for drug repurposing: Confirmatory screen for SJ-GBM2 cells (AID 1347116); further: nearly all actives have a fitted effect of over 60% in size; further: potency means the concentration at half of the fitted maximal effect
# How it was run: as §3
# [17] = qHTS of pediatric cancer cell lines to identify multiple opportunities for drug repurposing: Confirmatory screen for Rh18 cells (AID 1347125); further: nearly all actives have a fitted effect of over 55% in size; further: potency means the concentration at half of the fitted maximal effect
# How it was run: as §2
# [18] = qHTS of pediatric cancer cell lines to identify multiple opportunities for drug repurposing: Confirmatory screen for Rh30 cells (AID 1347126); further: nearly all actives have a fitted effect of over 55% in size; further: potency means the concentration at half of the fitted maximal effect
# How it was run: as §2
# [19] = biological target: N-terminal Xaa-Pro-Lys N-methyltransferase 1 (Homo sapiens) (UniProt Q9BV86); assay: qHTS Assay for Inhibitors of N-terminal methyltransferase 1 (NTMT1): LOPAC validation of the NTMT1 SAHH-coupled ThioGlo3 Assay (AID 1347143);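 further: SAH from peptide methylation measured as thiol fluorescence via SAHH coupling and ThioGlo3; potency means the concentration at half of the fitted maximal effect; nearly all actives have a fitted effect of over 70% in size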
# How it was run: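 Inhibition of NTMT1 methylation of peptide SPKRIA is followed by converting SAH with SAHH and labelling the released thiol with ThioGlo3. Plates are read at 340/450nm before and 30 min after reagent addition, both at room temperature.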
# N-terminal Xaa-Pro-Lys N-methyltransferase 1 (Homo sapiens), sequence (Q9BV86 whole entry, looked up): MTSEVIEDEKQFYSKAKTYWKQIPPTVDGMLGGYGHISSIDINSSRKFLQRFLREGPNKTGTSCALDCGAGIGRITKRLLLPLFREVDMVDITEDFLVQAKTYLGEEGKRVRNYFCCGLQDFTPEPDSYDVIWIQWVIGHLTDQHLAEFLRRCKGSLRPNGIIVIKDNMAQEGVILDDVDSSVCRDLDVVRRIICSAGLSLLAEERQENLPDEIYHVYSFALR
structure (smiles),measurement,setting,value
Cc1ccnc(NS(=O)(=O)c2ccc(N)cc2)n1,Potency,[1],inactive
same,Potency,[2],inactive
same,Potency,[3],inactive
C[C@]12CC[C@@H]3c4ccc(O)cc4CC[C@H]3[C@@H]1C[C@@H](O)[C@@H]2O,Potency,[1],inactive
same,Potency,[2],inactive
same,Potency,[3],inactive
CC(=O)c1ccc2c(c1)N(CCCN1CCC(CCO)CC1)c1ccccc1S2,Potency,[1],inactive
same,Potency,[2],inactive
same,Potency,[3],inactive
CN(C)CC/C=C1\c2ccccc2Sc2ccc(Cl)cc21,Potency,[1],inactive
same,Potency,[2],inactive
CO/N=C1\CN(c2nc3c(cc2F)c(=O)c(C(=O)O)cn3C2CC2)CC1CN (configuration not stated),Potency,[1],inactive
same,Potency,[2],inactive
O=C1OC2(c3ccc(O)cc3Oc3cc(O)ccc32)c2ccccc21,Potency,[1],inactive
same,Potency,[2],inactive
same,Potency,[3],inactive
OC[C@H]1O[C@@H](n2cnc3c(=S)nc[nH]c32)[C@H](O)[C@@H]1O,Potency,[1],inactive
same,Potency,[4],inactive
same,Potency,[5],2080 nM (active)
same,Potency,[6],1170 nM (active)
same,Potency,[7],3690 nM (active)
same,Potency,[8],2930 nM (active)
same,Potency,[9],2330 nM (active)
same,Potency,[10],inactive
same,Potency,[11],4650 nM (active)
same,Potency,[12],2330 nM (active)
CCC(C(=O)OCCN(CC)CC)c1ccccc1 (configuration not stated),Potency,[1],inactive
same,Potency,[4],inactive
same,Potency,[2],inactive
same,Potency,[13],inactive
same,Potency,[14],13100 nM (active)
same,Potency,[6],inactive
same,Potency,[15],inactive
same,Potency,[7],inactive
same,Potency,[16],inactive
same,Potency,[8],inactive
same,Potency,[9],10400 nM (active)
same,Potency,[10],inactive
same,Potency,[17],inactive
same,Potency,[18],inactive
same,Potency,[11],inactive
Cc1ncc(CSSCc2cnc(C)c(O)c2CO)c(CO)c1O,Potency,[1],inactive
same,Potency,[2],inactive
same,Potency,[3],inactive
Oc1ccc(O)cc1,Potency,[1],inactive
same,Potency,[4],inactive
same,Potency,[2],inactive
same,Potency,[13],18500 nM (active)
same,Potency,[7],14700 nM (active)
same,Potency,[16],inactive
same,Potency,[8],inactive
same,Potency,[9],20800 nM (active)
same,Potency,[10],inactive
same,Potency,[18],inactive
same,Potency,[11],inactive
same,Potency,[12],inactive
same,Potency,[19],31600 nM (active)
CCCOC(C(=O)OC1CCN(C)CC1)(c1ccccc1)c1ccccc1,Potency,[1],inactive
same,Potency,[2],inactive
CN1[C@@H]2CC[C@H]1CC(OC(=O)c1c[nH]c3ccccc13)C2 (some centres not stated),Potency,[1],inactive
same,Potency,[2],inactive
same,Potency,[3],inactive
COCc1c(C(C)C)nc(C(C)C)c(/C=C/[C@@H](O)C[C@@H](O)CC(=O)O)c1-c1ccc(F)cc1,Potency,[1],84.1 nM (active)
same,Potency,[4],inactive
same,Potency,[2],inactive
same,Potency,[5],414 nM (active)
same,Potency,[14],2930 nM (active)
same,Potency,[6],13100 nM (active)
same,Potency,[15],414 nM (active)
same,Potency,[7],4140 nM (active)
same,Potency,[16],2610 nM (active)
same,Potency,[8],1650 nM (active)
same,Potency,[9],928 nM (active)
same,Potency,[10],928 nM (active)
same,Potency,[17],522 nM (active)
same,Potency,[18],414 nM (active)
same,Potency,[11],65.7 nM (active)
same,Potency,[12],465 nM (active)
C[C@]12CCC(=O)C=C1[C@@H]1C[C@@H]1[C@H]1[C@@H]3[C@@H]4C[C@@H]4[C@@]4(CCC(=O)O4)[C@@]3(C)CC[C@@H]12,Potency,[1],inactive
same,Potency,[2],inactive
same,Potency,[3],inactive
CC(=O)O[C@]1(C(C)=O)CC[C@H]2[C@@H]3C[C@H](C)C4=CC(=O)CC[C@]4(C)[C@H]3CC[C@@]21C,Potency,[1],inactive
same,Potency,[4],inactive
same,Potency,[5],1310 nM (active)
same,Potency,[14],23300 nM (active)
same,Potency,[6],inactive
same,Potency,[7],inactive
same,Potency,[10],inactive
same,Potency,[17],inactive
same,Potency,[18],inactive
same,Potency,[11],inactive
OC[C@@H](O)[C@@H](O[C@@H]1O[C@H](CO)[C@H](O)[C@H](O)[C@H]1O)[C@H](O)[C@@H](O)CO,Potency,[1],inactive
same,Potency,[2],inactive
same,Potency,[3],inactive
CCN(CC)C(=O)/C(C#N)=C/c1cc(O)c(O)c([N+](=O)[O-])c1,Potency,[1],inactive
same,Potency,[2],inactive
Cc1c(C(C)C)c(=O)n(-c2ccccc2)n1C,Potency,[1],inactive
same,Potency,[2],inactive
same,Potency,[3],inactive
C=CCc1ccc(O)c(OC)c1,Potency,[1],inactive
same,Potency,[2],inactive
same,Potency,[3],inactive
CC1(C)O[C@@H]2C[C@H]3[C@@H]4C[C@H](F)C5=CC(=O)CC[C@]5(C)[C@H]4[C@@H](O)C[C@]3(C)[C@]2(C(=O)CO)O1,Potency,[1],inactive
same,Potency,[4],inactive
same,Potency,[2],inactive
same,Potency,[13],inactive
same,Potency,[5],inactive
same,Potency,[6],inactive
same,Potency,[15],inactive
same,Potency,[7],inactive
same,Potency,[16],inactive
same,Potency,[8],inactive
same,Potency,[10],inactive
same,Potency,[17],inactive
same,Potency,[11],inactive
same,Potency,[12],inactive
NC[C@H]1O[C@H](O[C@H]2[C@H](O[C@@H]3O[C@H](CO)[C@@H](O)[C@H]3O)C(O)[C@H](N)C[C@@H]2N)[C@H](N)[C@@H](O)[C@@H]1O (some centres not stated),"activity change, negative = cytotoxic",[1],-2.08% [at 9.22 µM]
same,"activity change, negative = cytotoxic",[2],23.6% [at 9.22 µM]
same,"activity change, negative = cytotoxic",[3],34.8% [at 9.22 µM]
O=C(CCN1CCC(c2ccccc2)C1)c1ccc2c(c1)OCCO2 (configuration not stated),Potency,[4],inactive
CC(C)COC(=O)c1ccc(N)cc1,Potency,[1],inactive
same,Potency,[2],inactive
same,Potency,[3],inactive
Oc1c(I)cc(I)c2cccnc12,Potency,[4],inactive
same,Potency,[2],inactive
NC(=O)C(=O)N/N=C/c1ccc([N+](=O)[O-])o1,Potency,[4],inactive
Oc1ccc(Cl)cc1Sc1cc(Cl)ccc1O,Potency,[4],inactive
